# Test results published in paper PMC8384837, “Expanding the binding specificity for RNA recognition by a PUF domain”.
# Biological target: PUM1 PUF domain R5-ERA (Homo sapiens, UniProt Q14671 828-1176, C1007E;Q1011A)
# Assay: yeast three-hybrid, YBZ-1, SC-Leu-His + 0.5 mM 3-AT, 4 days
# Conditions: tags: N-Gal4 AD-HA kept; label: inside an RPR1-promoter hybrid RNA with tandem MS2 sites; ssRNA
# Outline: (§1)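 Pumilio-1 PUF domain libraries, randomized (NNK) at the three base-contacting residues of each repeat, were co-expressed with matching RNA elements from a centromeric plasmid in strain YBZ-1 (LexA–MS2 coat fusion, HIS3 reporter). Transformants were plated on SC-Leu (input) and SC-Leu-His + 0.5 mM 3-AT (selection) for four days, and repeat regions were PCR-amplified and Illumina-sequenced. The interaction score is the log2 change in variant frequency from input to selection, with pseudocount 1 where absent.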
row,Sequence,binding signal
1,GGCUAGAACUAGUGGAUCCCCCGGCGCCCGGCGGCUCGAGCCCGGGUAAGUGUUAAUAGUCUGCAUGCCGCCGGGCGCCAUGCCUGCAGGUCGACUCUAGAAAACAUG,1.72 log2 enrichment (interaction score)
2,GGCUAGAACUAGUGGAUCCCCCGGCGCCCGGCGGCUCGAGCCCGGGUAAGUGUCAAUAGUCUGCAUGCCGCCGGGCGCCAUGCCUGCAGGUCGACUCUAGAAAACAUG,0.84 log2 enrichment (interaction score)
3,GGCUAGAACUAGUGGAUCCCCCGGCGCCCGGCGGCUCGAGCCCGGGUAAGUGUGAAUAGUCUGCAUGCCGCCGGGCGCCAUGCCUGCAGGUCGACUCUAGAAAACAUG,2.24 log2 enrichment (interaction score)
4,GGCUAGAACUAGUGGAUCCCCCGGCGCCCGGCGGCUCGAGCCCGGGUAAGUGUAAAUAGUCUGCAUGCCGCCGGGCGCCAUGCCUGCAGGUCGACUCUAGAAAACAUG,3.08 log2 enrichment (interaction score)

# Biological target: PUM1 PUF domain R3-GRS (Homo sapiens, UniProt Q14671 828-1176, C935G;Q939S)
# Assay: as above
# Conditions: tags: N-Gal4 AD-HA kept; label: inside an RPR1-promoter hybrid RNA with tandem MS2 sites; ssRNA
# Outline: as §1
row,Sequence,binding signal
1,GGCUAGAACUAGUGGAUCCCCCGGCGCCCGGCGGCUCGAGCCCGGGUAAGUGUAAGUAGUCUGCAUGCCGCCGGGCGCCAUGCCUGCAGGUCGACUCUAGAAAACAUG,1.73 log2 enrichment (interaction score)
2,GGCUAGAACUAGUGGAUCCCCCGGCGCCCGGCGGCUCGAGCCCGGGUAAGUGUAAUUAGUCUGCAUGCCGCCGGGCGCCAUGCCUGCAGGUCGACUCUAGAAAACAUG,1.26 log2 enrichment (interaction score)
3,GGCUAGAACUAGUGGAUCCCCCGGCGCCCGGCGGCUCGAGCCCGGGUAAGUGUAAAUAGUCUGCAUGCCGCCGGGCGCCAUGCCUGCAGGUCGACUCUAGAAAACAUG,2.84 log2 enrichment (interaction score)

# Biological target: PUM1 PUF domain R1-RSN (Homo sapiens, UniProt Q14671 828-1176, S863R;R864S;Q867N)
# Assay: as above
# Conditions: tags: N-Gal4 AD-HA kept; label: inside an RPR1-promoter hybrid RNA with tandem MS2 sites; ssRNA
# Outline: as §1
row,Sequence,binding signal
1,GGCUAGAACUAGUGGAUCCCCCGGCGCCCGGCGGCUCGAGCCCGGGUAAGUGUAAAUGGUCUGCAUGCCGCCGGGCGCCAUGCCUGCAGGUCGACUCUAGAAAACAUG,2.27 log2 enrichment (interaction score)
2,GGCUAGAACUAGUGGAUCCCCCGGCGCCCGGCGGCUCGAGCCCGGGUAAGUGUAAAUCGUCUGCAUGCCGCCGGGCGCCAUGCCUGCAGGUCGACUCUAGAAAACAUG,5.16 log2 enrichment (interaction score)
3,GGCUAGAACUAGUGGAUCCCCCGGCGCCCGGCGGCUCGAGCCCGGGUAAGUGUAAAUUGUCUGCAUGCCGCCGGGCGCCAUGCCUGCAGGUCGACUCUAGAAAACAUG,4.41 log2 enrichment (interaction score)
